Of roughly 8,800 targets only a part is listed; those with a hit were picked by preference. About 0.5% of all pairs of compound and target were hits. Values without a mark were called inactive.

Sequence of UniProt Q7Z3V4 (Q7Z3V4 whole entry, looked up): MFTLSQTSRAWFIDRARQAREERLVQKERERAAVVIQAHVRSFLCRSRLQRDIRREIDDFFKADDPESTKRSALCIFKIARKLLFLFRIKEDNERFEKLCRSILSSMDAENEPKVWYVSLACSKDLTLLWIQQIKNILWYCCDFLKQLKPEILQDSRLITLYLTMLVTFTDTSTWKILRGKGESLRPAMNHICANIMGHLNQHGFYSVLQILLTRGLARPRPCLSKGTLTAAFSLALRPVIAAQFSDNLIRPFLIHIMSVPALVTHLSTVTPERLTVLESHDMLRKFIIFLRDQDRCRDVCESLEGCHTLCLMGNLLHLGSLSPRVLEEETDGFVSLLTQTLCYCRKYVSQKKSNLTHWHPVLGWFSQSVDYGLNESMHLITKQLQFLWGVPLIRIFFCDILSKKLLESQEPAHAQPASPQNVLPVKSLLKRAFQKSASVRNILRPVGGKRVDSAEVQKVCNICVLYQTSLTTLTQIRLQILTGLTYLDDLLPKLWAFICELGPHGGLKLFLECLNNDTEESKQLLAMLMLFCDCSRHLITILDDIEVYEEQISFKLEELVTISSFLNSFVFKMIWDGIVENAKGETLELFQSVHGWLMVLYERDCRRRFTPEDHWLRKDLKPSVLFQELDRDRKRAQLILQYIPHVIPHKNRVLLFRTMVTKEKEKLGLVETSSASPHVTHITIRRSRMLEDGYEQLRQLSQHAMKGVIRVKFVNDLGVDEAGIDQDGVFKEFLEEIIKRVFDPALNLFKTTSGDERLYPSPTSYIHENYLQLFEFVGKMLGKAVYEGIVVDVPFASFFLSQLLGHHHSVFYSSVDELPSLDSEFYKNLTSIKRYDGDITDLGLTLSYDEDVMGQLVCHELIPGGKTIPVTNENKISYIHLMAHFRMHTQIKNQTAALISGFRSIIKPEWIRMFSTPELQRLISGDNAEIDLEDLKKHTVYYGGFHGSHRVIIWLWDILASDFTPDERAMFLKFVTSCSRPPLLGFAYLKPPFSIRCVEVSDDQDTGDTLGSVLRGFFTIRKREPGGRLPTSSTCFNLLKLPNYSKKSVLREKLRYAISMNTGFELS
Sequence of UniProt Q14258 (Q14258 whole entry, looked up): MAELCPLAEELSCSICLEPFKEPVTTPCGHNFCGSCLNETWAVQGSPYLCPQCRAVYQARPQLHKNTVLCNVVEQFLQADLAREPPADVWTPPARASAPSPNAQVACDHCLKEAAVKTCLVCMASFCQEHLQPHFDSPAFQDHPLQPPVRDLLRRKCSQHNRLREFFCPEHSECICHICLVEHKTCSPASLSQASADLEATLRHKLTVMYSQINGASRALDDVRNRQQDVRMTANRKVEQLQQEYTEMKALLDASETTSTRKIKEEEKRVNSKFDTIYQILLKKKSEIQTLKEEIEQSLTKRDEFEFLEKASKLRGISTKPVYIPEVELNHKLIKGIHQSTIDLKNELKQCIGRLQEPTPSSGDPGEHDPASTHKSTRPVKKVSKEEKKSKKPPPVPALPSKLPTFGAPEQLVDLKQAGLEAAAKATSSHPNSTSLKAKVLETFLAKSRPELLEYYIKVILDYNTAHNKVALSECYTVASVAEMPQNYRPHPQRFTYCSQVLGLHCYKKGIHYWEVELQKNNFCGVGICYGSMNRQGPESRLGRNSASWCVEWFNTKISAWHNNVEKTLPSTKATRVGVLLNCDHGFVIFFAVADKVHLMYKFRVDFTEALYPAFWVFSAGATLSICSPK
Sequence of UniProt Q9Y5K5 (Q9Y5K5 whole entry, looked up): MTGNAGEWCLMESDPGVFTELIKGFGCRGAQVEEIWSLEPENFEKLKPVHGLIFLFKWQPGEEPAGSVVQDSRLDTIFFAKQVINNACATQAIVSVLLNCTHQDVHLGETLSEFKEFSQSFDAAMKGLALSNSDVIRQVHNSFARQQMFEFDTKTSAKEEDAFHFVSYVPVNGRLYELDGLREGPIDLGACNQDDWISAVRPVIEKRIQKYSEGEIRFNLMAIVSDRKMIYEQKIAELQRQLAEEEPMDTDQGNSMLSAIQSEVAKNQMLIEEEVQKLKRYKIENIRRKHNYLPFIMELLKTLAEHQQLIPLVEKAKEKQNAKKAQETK
Sequence of UniProt Q9ULW0 (Q9ULW0 whole entry, looked up): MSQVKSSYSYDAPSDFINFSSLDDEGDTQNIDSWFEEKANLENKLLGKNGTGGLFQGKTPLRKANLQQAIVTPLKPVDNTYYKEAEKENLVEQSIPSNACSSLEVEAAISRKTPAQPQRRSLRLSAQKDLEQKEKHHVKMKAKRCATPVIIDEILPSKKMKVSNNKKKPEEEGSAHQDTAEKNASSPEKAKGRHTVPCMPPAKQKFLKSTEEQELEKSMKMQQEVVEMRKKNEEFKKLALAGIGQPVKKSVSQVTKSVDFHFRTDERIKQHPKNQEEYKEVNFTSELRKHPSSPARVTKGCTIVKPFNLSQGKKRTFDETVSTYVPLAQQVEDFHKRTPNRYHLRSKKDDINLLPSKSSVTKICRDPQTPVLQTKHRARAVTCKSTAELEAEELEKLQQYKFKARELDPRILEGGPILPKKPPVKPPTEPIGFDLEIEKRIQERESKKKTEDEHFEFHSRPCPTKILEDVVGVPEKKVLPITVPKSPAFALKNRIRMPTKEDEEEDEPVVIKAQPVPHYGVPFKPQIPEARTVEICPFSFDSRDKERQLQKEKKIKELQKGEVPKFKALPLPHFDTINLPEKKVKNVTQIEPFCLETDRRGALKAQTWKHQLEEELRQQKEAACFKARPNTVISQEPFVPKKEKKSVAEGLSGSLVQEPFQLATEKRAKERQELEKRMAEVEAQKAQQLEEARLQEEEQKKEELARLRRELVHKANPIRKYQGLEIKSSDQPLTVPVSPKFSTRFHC
Sequence of UniProt Q53S58 (Q53S58 whole entry, looked up): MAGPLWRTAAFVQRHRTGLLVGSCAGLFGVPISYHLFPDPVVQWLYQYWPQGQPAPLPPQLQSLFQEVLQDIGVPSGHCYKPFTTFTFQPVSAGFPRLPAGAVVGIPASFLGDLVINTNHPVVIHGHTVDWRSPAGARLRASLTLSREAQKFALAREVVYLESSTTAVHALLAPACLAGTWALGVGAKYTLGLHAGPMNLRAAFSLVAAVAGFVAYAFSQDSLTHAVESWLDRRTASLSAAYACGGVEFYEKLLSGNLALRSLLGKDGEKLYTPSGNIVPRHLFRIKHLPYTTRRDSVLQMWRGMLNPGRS
Sequence of UniProt P51668 (P51668 whole entry, looked up): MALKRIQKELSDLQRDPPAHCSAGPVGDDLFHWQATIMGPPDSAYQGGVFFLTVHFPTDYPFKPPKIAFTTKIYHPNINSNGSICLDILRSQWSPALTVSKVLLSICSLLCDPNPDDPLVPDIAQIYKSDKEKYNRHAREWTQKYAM
Sequence of UniProt Q12800 (Q12800 whole entry, looked up): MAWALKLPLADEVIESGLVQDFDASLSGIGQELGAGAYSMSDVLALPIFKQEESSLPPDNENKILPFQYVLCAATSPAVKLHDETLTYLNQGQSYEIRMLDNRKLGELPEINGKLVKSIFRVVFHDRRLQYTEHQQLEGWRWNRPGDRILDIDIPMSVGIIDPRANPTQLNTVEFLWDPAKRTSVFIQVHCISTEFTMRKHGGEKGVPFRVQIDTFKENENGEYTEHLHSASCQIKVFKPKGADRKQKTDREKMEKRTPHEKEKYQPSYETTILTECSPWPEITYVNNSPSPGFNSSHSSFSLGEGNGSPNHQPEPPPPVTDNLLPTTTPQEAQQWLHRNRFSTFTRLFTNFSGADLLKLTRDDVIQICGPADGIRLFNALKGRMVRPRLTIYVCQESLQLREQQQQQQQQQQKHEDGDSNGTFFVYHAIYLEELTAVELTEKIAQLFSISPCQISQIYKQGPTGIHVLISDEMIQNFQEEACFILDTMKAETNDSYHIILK
Sequence of UniProt O14933 (O14933 whole entry, looked up): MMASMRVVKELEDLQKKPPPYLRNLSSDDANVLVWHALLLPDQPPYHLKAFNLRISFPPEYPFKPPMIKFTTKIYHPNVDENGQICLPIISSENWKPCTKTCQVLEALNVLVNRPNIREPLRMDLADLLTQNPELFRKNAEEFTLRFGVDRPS
Sequence of UniProt Q96DX7 (Q96DX7 whole entry, looked up): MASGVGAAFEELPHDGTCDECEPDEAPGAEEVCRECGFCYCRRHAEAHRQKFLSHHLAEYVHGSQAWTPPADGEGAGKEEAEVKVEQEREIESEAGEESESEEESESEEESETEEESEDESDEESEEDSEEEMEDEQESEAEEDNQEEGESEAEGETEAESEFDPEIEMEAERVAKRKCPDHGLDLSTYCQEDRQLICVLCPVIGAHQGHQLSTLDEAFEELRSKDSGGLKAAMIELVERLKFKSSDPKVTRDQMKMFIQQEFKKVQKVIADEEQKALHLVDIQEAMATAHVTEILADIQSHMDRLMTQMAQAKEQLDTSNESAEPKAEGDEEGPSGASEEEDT
Sequence of UniProt Q96S44 (Q96S44 whole entry, looked up): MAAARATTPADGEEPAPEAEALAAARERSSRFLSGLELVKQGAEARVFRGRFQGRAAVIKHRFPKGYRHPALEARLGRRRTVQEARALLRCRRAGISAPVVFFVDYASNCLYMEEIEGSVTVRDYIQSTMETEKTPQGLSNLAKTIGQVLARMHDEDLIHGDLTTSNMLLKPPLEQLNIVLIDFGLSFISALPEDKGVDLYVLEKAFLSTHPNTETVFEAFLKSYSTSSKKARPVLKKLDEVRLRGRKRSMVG
Sequence of UniProt P11441 (P11441 whole entry, looked up): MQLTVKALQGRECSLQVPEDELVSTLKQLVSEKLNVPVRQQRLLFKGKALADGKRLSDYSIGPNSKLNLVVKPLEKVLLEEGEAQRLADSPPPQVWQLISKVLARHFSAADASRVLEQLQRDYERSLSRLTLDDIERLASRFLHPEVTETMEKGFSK
Sequence of UniProt P10646 (P10646 whole entry, looked up): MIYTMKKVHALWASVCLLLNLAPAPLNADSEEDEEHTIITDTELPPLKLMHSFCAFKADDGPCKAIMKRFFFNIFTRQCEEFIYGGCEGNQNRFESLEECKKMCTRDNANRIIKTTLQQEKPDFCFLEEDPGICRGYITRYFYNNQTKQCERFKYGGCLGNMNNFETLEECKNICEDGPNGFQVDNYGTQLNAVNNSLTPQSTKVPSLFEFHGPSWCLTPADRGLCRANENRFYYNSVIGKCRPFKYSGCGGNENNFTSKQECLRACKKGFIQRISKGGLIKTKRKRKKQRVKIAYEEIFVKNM

Compound in this experiment: C1=CC=C(C=C1)[C@H](COC2=CC3=C(C=C2)NC(=O)N3)NC(=O)C4=CC=CN(C4=O)CC5=CC(=C(C=C5)F)F
Description: log2 fold change, soluble protein after heating vs DMSO (PISA); higher = thermal stabilisation; K562 lysate, 10 uM; active = over 0.2 and 3.5 SD of the protein, either way, in both replicates (recomputed). The method in brief: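 K562 pellets were dounce-homogenised in PBS pH 7.4 with 1 mM MgCl2, and the crude extract at 1 mg/mL protein was treated with 10 μM compound for 30 min. Aliquots were heated for 3 min across 48°C-58°C, pooled, and brought to 0.5% NP-40 at 4°C; soluble protein was the supernatant after 21,000xg for 90 min. Soluble protein was quantified by TMTpro 16plex LC-MS/MS with channel sums equalised, and reported as log2 fold change in thermal stability against DMSO controls, with values from duplicates.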
As to TTLL12 (UniProt V9GY16), the log2 fold change is 0.022.
The value for TGFBRAP1 (UniProt Q8WUH2) was -0.035.
With TPX2 (UniProt Q9ULW0), the log2 fold change is 0.04.
The value for UBL4A (UniProt P11441) was -0.029; that for TRAPPC12 (UniProt Q8WVT3) was 0.005; that for TNPO3 (UniProt Q9Y5L0) was -0.024.
In the case of UCHL5 isoform 3 (UniProt Q9Y5K5), the log2 fold change was -0.001.
For the target UBE3B (UniProt Q7Z3V4), the log2 fold change is -0.085.
With TFCP2 (UniProt Q12800), the log2 fold change is 0.044.
To TFPI (UniProt P10646) belongs 0.053; to TMEM161B (UniProt Q8NDZ6), -0.07.
Turning to TUBGCP4 (UniProt Q9UGJ1), the log2 fold change was -0.005.
With UBE2L6 (UniProt O14933), the log2 fold change is -0.01.
In the case of TSFM (UniProt P43897), the log2 fold change is 0.006.
As to TELO2 (UniProt Q9Y4R8), the log2 fold change was -0.073.
Turning to TRIM25 (UniProt Q14258), the log2 fold change was 0.047.
The value for TBL2 (UniProt Q9Y4P3) was 0.01; that for UBE2D1 (UniProt P51668) was 0.056; that for TMEM177 (UniProt Q53S58) was 0.002.
To TP53RK (UniProt Q96S44) belongs 0.013; to TRIM33 (UniProt H0Y612), -0.042; to TRIM11 (UniProt Q96F44), 0.028.
In the case of TRIM44 (UniProt Q96DX7), the log2 fold change is 0.096.

These data come from the supplement of paper PMC10849652.
